From PubChem BioAssay

Experiment: small-molecule binders of probe aNOTCH2, primary screen, biochemical, small-molecule microarray, 635/667 nm fluorescence (AID 1121);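 further: score merges feature fluorescence read at 667 nm with its signal to noise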
Conditions: higher = more signal

SMILES | composite z-score
COC(=O)[C@H](C)NC(=O)CCC1CC(OC(=O)NCCc2ccc(F)cc2)CC2(CCCC(COC(=O)NCCc3ccc(Cl)cc3)O2)O1 (stereo not given in full) | -0.0261
C=COC[C@H]1CN2[C@@H](CC[C@@H](C)[C@@H]2c2ccc(Br)cc2)C(=O)O1 | 0.0877
CN1C(=O)C2C=CC(C(O)c3ccc(Br)cc3)N(N(c3ccccc3)c3ccccc3)C2C1=O (stereo not given) | -0.0976
COC(=O)[C@H](C)NC(=O)[C@@H](C)CO | -0.103
O=C1[C@H]2[C@H]3[C@H](O)[C@H](O)CC(=NOCc4ccccc4)[C@@H]3CC[C@H]2C(=O)N1Cc1ccccc1 | -0.14
CC(C)[C@@H](OCc1ccccc1)[C@H](C)C=NOC[C@@H](C)[C@H](OCc1ccccc1)C(C)C | -0.126
CCOC(=O)[C@H](Cc1ccccc1)NC(=O)CCC1CC(OC(=O)NCc2ccc3c(c2)OCO3)CC2(CCCC(COC(=O)NCC3CCCCC3)O2)O1 (stereo not given in full) | -0.0891
COC(=O)[C@@H]1CC[C@H](C)[C@@H](c2ccc(C)cc2)N1C(=O)c1ccc(C=NOC[C@@H](O)COCc2ccco2)cc1 | -0.195
Cc1cc2c(nc1C)CCCN2CC(O)CN1CCN(C)CC1 (stereo not given) | -0.149
C=C(CCCC)C(=O)CC[C@@H](OC(C)=O)c1cccc(OCCO)c1 | -0.193
CCOC(=O)[C@H](Cc1ccccc1)NC(=O)CCC1CC(OC(=O)NCc2ccc3c(c2)OCO3)CC2(CCCC(COC(=O)NCC(c3ccccc3)c3ccccc3)O2)O1 (stereo not given in full) | -0.11
C#CCCCON=C1C[C@@H](O)[C@@H](O)[C@@H]2[C@@H]3C(=O)N(c4cccc(Oc5ccccc5)c4)C(=O)[C@@H]3CC[C@@H]12 | -0.244
CC(C)CON=C1C[C@@H](O)[C@@H](O)[C@@H]2[C@@H]3C(=O)N(C[C@@H]4CCCO4)C(=O)[C@@H]3CC[C@H]12 | -0.0659
CCN1C(=O)[C@H]2[C@H]3[C@H](O)[C@H](O)CC(=NO[C@@H]4O[C@H](CO)[C@@H](O)[C@H](O)[C@H]4O)[C@@H]3CC[C@H]2C1=O | -0.203
COc1ccc(-c2ccc3c(n2)CCCN3CC(O)CN2CCCc3nc(C)c(C)cc32)cc1 (stereo not given) | -0.0017
CO[C@H]1O[C@H](CO)[C@@H](OC(=O)Nc2ccc3c(c2)OCO3)[C@H](OC(=O)Nc2ccccc2-c2ccccc2)[C@@H]1OC(=O)Nc1ccccc1-c1ccccc1 | 0.186
COC(=O)CC1OC1[C@H](C)[C@@H](OC)C(C)C (stereo not given in full) | -0.124
CO[C@@H]1COC(=O)CC=C[C@@H](C)[C@@H]2C=C[C@H](O)[C@@H](COC(=O)[C@H](C)NC(=O)CC=C[C@H]1C)O2 | -0.164
N#Cc1ccc(NN2C(C(O)c3cc(C(F)(F)F)cc(C(F)(F)F)c3)C=CC3C(=O)N(c4ccccc4)C(=O)C32)cc1 (stereo not given) | 0.0388
CCOC(=O)NN=C1C[C@@H](O)[C@@H](O)[C@@H]2[C@@H]3C(=O)N(C[C@@H]4CCCO4)C(=O)[C@@H]3CC[C@@H]12 | -0.166
COCCOC(=O)N1C(=O)[C@@]2(c3cc(C#CC4(O)CCCCCC4)ccc31)[C@H](C(=O)N1CCN(c3ncccn3)CC1)[C@H]1C(=O)O[C@H](c3ccccc3)[C@H](c3ccccc3)N1[C@@H]2c1ccc(OCCO)cc1 | -0.112
C=CC[C@]1(C(=O)NCc2ccccc2)N=C(c2ccc(OCCCO)cc2)O[C@H]1c1ccccc1 | -0.123
COc1ccc(O[C@H]2C=C[C@@H](c3ccccc3)O[C@@H]2COC(=O)CCC(C)=NOC(C)CN2CCCCc3nc(C)c(C)cc32)cc1 (stereo not given in full) | -0.179
CO[C@@H]1COC(=O)CC=C[C@@H](C)[C@@H]2C=C[C@@H](O)[C@@H](COC(=O)CC=C[C@H]1C)O2 | -0.16
CCOC(=O)[C@H](Cc1ccccc1)NC(=O)CCC1CC(OC(=O)NCCc2ccc(F)cc2)CC2(CCCC(COC(=O)NCC(c3ccccc3)c3ccccc3)O2)O1 (stereo not given in full) | -0.037
C[C@H]1CC[C@@H](C(=O)O)N[C@@H]1c1ccc(C#CCN(C)C)cc1 | -0.149
O=C1NC(=O)C2C1C=CC(C(O)Cc1ccccc1)N2Nc1ccccn1 (stereo not given) | -0.0079
CCOC(=O)CCN1C(=O)[C@H]2[C@H]3[C@H](O)[C@H](O)CC(=NOC[C@@H](O)COCc4ccco4)[C@@H]3CC[C@H]2C1=O | -0.124
CC(C)(C)N1C(=O)[C@H]2[C@H]3[C@H](O)[C@H](O)CC(=NOCc4ccccc4)[C@@H]3CC[C@H]2C1=O | -0.131
COC(=O)[C@@]1(Cc2ccccc2)[C@H]2c3cc(C(=O)N4CCCC4)n(Cc4ccccn4)c3C[C@H]2CN1C(=O)c1ccccc1 | 0.284
